Data published in PubChem BioAssay (NCI).
The panel holds about 83,000 compounds, 20% with a hit somewhere; the sample as a whole holds those more often.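 How to read the values: 0–100, growth inhibition (40 = 60% inhibited); 0, no net growth; -100 to 0, cell death (-40 = 40% of starting cells died; -100 = all dead).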 The source made the active and inactive calls. Rule for the calls: active = growth percent below 10; inactive = the rest.

Columns and labels:
Experiment in all cases: NCI-60 one-dose screen, 48 h (100 = growth as untreated, 0 = no growth, -100 = all killed)
Conditions in all cases: 10 µM unless noted
SR leukemia = tested on: SR leukemia
OVCAR-8 ovarian = tested on: OVCAR-8 ovarian
OVCAR-5 ovarian = tested on: OVCAR-5 ovarian
SK-OV-3 ovarian = tested on: SK-OV-3 ovarian
IGROV1 ovarian = tested on: IGROV1 ovarian
HS 578T breast = tested on: HS 578T breast
NCI/ADR-RES ovarian = tested on: NCI/ADR-RES ovarian
OVCAR-4 ovarian = tested on: OVCAR-4 ovarian
OVCAR-3 ovarian = tested on: OVCAR-3 ovarian
RPMI-8226 leukemia = tested on: RPMI-8226 leukemia

Measured: growth

Cc1ccc(N(C(=O)CCc2c[nH]c3ccccc23)[C@H](C(=O)Nc2ccc(Cl)cc2)c2cccc([N+](=O)[O-])c2)cc1
inactive: SR leukemia 72.9% | OVCAR-8 ovarian 87.8% | OVCAR-5 ovarian 98.4% | SK-OV-3 ovarian 90.8% | IGROV1 ovarian 78.7% | HS 578T breast 82.3% | NCI/ADR-RES ovarian 70.1%

CN(Cc1cnc2nc(N)nc(N)c2n1)c1ccc(C(=O)N[C@@H](CCc2nn[nH]n2)c2nn[nH]n2)cc1
inactive: SR leukemia 29.2% | OVCAR-8 ovarian 32.8% | OVCAR-5 ovarian 56.1% | OVCAR-4 ovarian 91% | SK-OV-3 ovarian 82.8% | IGROV1 ovarian 45.6% | OVCAR-3 ovarian 53% | HS 578T breast 76.2% | NCI/ADR-RES ovarian 40.4%

O=C(CCCCCCSc1nc(-c2ccccc2)cc(-c2ccc(Cl)cc2)n1)NO
active: OVCAR-8 ovarian 8.67% | SK-OV-3 ovarian 0.785% | IGROV1 ovarian -19.6% | NCI/ADR-RES ovarian -25.5%
inactive: RPMI-8226 leukemia 15.7% | OVCAR-5 ovarian 21.6% | OVCAR-4 ovarian 41.3% | OVCAR-3 ovarian 25.2% | HS 578T breast 45.7%

Cc1cccc(Cc2cnc(NC(=O)c3ccc4nnsc4c3)s2)c1
inactive: SR leukemia 95.2% | OVCAR-8 ovarian 96.5% | OVCAR-5 ovarian 84.4% | SK-OV-3 ovarian 91.8% | IGROV1 ovarian 97.9% | OVCAR-3 ovarian 104% | HS 578T breast 109% | NCI/ADR-RES ovarian 90%

Cc1ccc(NCCN(C)C)c2c(=O)c3ccccc3sc12
inactive: SR leukemia 17% | OVCAR-8 ovarian 16.3% | OVCAR-5 ovarian 62% | OVCAR-4 ovarian 42.4% | OVCAR-3 ovarian 33.8% | HS 578T breast 46.4% | NCI/ADR-RES ovarian 38.6%
active: IGROV1 ovarian -30.9%

Cc1c(C(=O)OC(=NC2CCCCC2)NC2CCCCC2)sc2c1c(=O)nc1c(C#N)n[nH]n12
inactive: RPMI-8226 leukemia 137% | OVCAR-8 ovarian 104% | OVCAR-5 ovarian 75.8% | OVCAR-4 ovarian 105% | SK-OV-3 ovarian 106% | IGROV1 ovarian 84.6% | OVCAR-3 ovarian 105% | HS 578T breast 104% | NCI/ADR-RES ovarian 106%

CCCCCCCCCCCCCCCCCCOc1ccc(CC(=O)OCC[N+]2(C)CCCC2)cc1
inactive: SR leukemia 101% | OVCAR-8 ovarian 99.7% | OVCAR-5 ovarian 97.9% | OVCAR-4 ovarian 87.3% | SK-OV-3 ovarian 108% | IGROV1 ovarian 94.1% | HS 578T breast 95% | NCI/ADR-RES ovarian 106%

Cn1cc(-c2csc(-c3cccc(F)c3)n2)c2cccnc21
inactive: HS 578T breast 15.9% [100 µM]
active: SR leukemia 0.511% [100 µM] | OVCAR-8 ovarian 1.57% [100 µM] | OVCAR-5 ovarian -52.4% [100 µM] | OVCAR-4 ovarian -44.8% [100 µM] | SK-OV-3 ovarian -20.8% [100 µM] | IGROV1 ovarian -22.6% [100 µM] | OVCAR-3 ovarian -44.7% [100 µM] | NCI/ADR-RES ovarian -34.4% [100 µM]

Cc1cc(NCc2cc(Nc3ccnc4cc(Cl)ccc34)ccc2F)nc(N2CCN(C)CC2)n1
inactive: OVCAR-8 ovarian 12.1% | SK-OV-3 ovarian 29.5% | NCI/ADR-RES ovarian 16.8%
active: SR leukemia -14.4% | OVCAR-5 ovarian 9.47% | IGROV1 ovarian 8.72% | HS 578T breast -7.51%

COc1nc2c(c(=O)n1C)CN(c1ccccc1)C(=O)CN2C
inactive: SR leukemia 51.5% [100 µM] | OVCAR-8 ovarian 47.4% [100 µM] | OVCAR-5 ovarian 79.9% [100 µM] | OVCAR-4 ovarian 53.4% [100 µM] | OVCAR-3 ovarian 56.5% [100 µM] | HS 578T breast 59.9% [100 µM] | NCI/ADR-RES ovarian 54.2% [100 µM]

CC(=O)c1ccc(NCC(=O)Nc2ccccn2)cc1
inactive: SR leukemia 108% | OVCAR-5 ovarian 109% | OVCAR-4 ovarian 98.9% | IGROV1 ovarian 94.8% | OVCAR-3 ovarian 117% | HS 578T breast 106% | NCI/ADR-RES ovarian 105%

C=C(C)[C@@H]1CC[C@]2(C(=O)NC3CCCCC3)CC[C@]3(C)[C@H](CC[C@@H]4[C@@]5(C)CCC(=O)C(C)(C)[C@@H]5CC[C@]43C)[C@@H]12
inactive: SR leukemia 115% | OVCAR-8 ovarian 94.6% | OVCAR-5 ovarian 96.5% | OVCAR-4 ovarian 82.1% | SK-OV-3 ovarian 97.1% | IGROV1 ovarian 101% | HS 578T breast 89.5% | NCI/ADR-RES ovarian 104%

CCCCCS(=O)(=O)Nc1ccc(C(=O)O)cc1
inactive: SR leukemia 95.7% | OVCAR-8 ovarian 106% | OVCAR-5 ovarian 111% | OVCAR-4 ovarian 103% | SK-OV-3 ovarian 99.2% | IGROV1 ovarian 101% | OVCAR-3 ovarian 110% | HS 578T breast 110% | NCI/ADR-RES ovarian 102%

COc1cc2c(cc1-c1c(C)noc1C)ncc1nc(C3CCCCC3)n(C3CCC(OC(F)F)CC3)c12 (centres undefined)
inactive: SR leukemia 16.7% | OVCAR-8 ovarian 40.5% | OVCAR-5 ovarian 63.5% | OVCAR-4 ovarian 40.3% | IGROV1 ovarian 50.9% | OVCAR-3 ovarian 27.8% | HS 578T breast 52.2% | NCI/ADR-RES ovarian 30%
active: SK-OV-3 ovarian -2.64%

COc1cccc(-c2nn(-c3ccccc3)cc2-c2ccnc(NCCNC(=O)Nc3cccc(C(F)(F)F)c3)c2)c1
active: SR leukemia -21.2% | HS 578T breast -21.3%
inactive: OVCAR-8 ovarian 19.8% | OVCAR-5 ovarian 58.4% | OVCAR-4 ovarian 46.5% | SK-OV-3 ovarian 44.9% | IGROV1 ovarian 55.4% | OVCAR-3 ovarian 39.2% | NCI/ADR-RES ovarian 27.2%

OC(COc1ccccc1Cl)COc1ccccc1Cl
inactive: RPMI-8226 leukemia 81.5% | OVCAR-8 ovarian 109% | OVCAR-5 ovarian 81.9% | OVCAR-4 ovarian 105% | SK-OV-3 ovarian 107% | IGROV1 ovarian 96.7% | OVCAR-3 ovarian 118% | HS 578T breast 102% | NCI/ADR-RES ovarian 95.9%

O=C(O)C1CCC(=O)N1C(=O)OCc1ccccc1 (centres undefined)
inactive: SR leukemia 89.4% | OVCAR-8 ovarian 96.3% | OVCAR-5 ovarian 92.6% | OVCAR-4 ovarian 101% | SK-OV-3 ovarian 109% | IGROV1 ovarian 110% | OVCAR-3 ovarian 118% | HS 578T breast 136% | NCI/ADR-RES ovarian 98.4%

CCN(CC)CCCNc1ccc(Nc2ccc(OC)cc2)cc1
inactive: SR leukemia 52.9% | RPMI-8226 leukemia 64.5% | OVCAR-5 ovarian 108% | SK-OV-3 ovarian 106% | OVCAR-3 ovarian 59.6% | NCI/ADR-RES ovarian 94.7%

CCCCCc1nc2c(c3c1CCCC3)CCCC2
inactive: SR leukemia 31.8% | OVCAR-8 ovarian 59.8% | OVCAR-5 ovarian 67.2% | OVCAR-4 ovarian 70.7% | SK-OV-3 ovarian 80.7% | IGROV1 ovarian 61.7% | OVCAR-3 ovarian 69.8% | HS 578T breast 65% | NCI/ADR-RES ovarian 48.3%

CN1C(=O)N(C)C2C1NN=c1s/c(=C\c3ccccc3)c(=O)n12 (centres undefined)
inactive: RPMI-8226 leukemia 61.6% | OVCAR-8 ovarian 60% | OVCAR-5 ovarian 66.6% | OVCAR-4 ovarian 66.6% | SK-OV-3 ovarian 47.6% | IGROV1 ovarian 46.4% | HS 578T breast 40.7% | NCI/ADR-RES ovarian 32.5%
active: OVCAR-3 ovarian 8.76%

Cc1cc(C)c(-c2c(C)cc(C)cc2CBr)c(CBr)c1
inactive: RPMI-8226 leukemia 50.2% | OVCAR-8 ovarian 68.3% | OVCAR-5 ovarian 97.1% | OVCAR-4 ovarian 74.1% | SK-OV-3 ovarian 101% | IGROV1 ovarian 90.3% | OVCAR-3 ovarian 90.9% | HS 578T breast 86.6% | NCI/ADR-RES ovarian 72.2%

COc1cc(C2CC(=O)Nc3c2c(C)nn3-c2nc3ccccc3[nH]2)c(OC)c(OC)c1OC (centres undefined)
inactive: RPMI-8226 leukemia 55.1% | OVCAR-8 ovarian 47.4% | OVCAR-5 ovarian 104% | OVCAR-4 ovarian 73.1% | SK-OV-3 ovarian 40% | IGROV1 ovarian 76.9% | OVCAR-3 ovarian 12.2% | HS 578T breast 25.5% | NCI/ADR-RES ovarian 57.7%

CCc1ccccc1-n1c(-c2ccc(Cl)cc2)cc(-c2ccc(Cl)cc2)c(C#N)c1=O
inactive: RPMI-8226 leukemia 49.3% | OVCAR-8 ovarian 88.9% | OVCAR-5 ovarian 92.2% | OVCAR-4 ovarian 85.9% | SK-OV-3 ovarian 96.5% | IGROV1 ovarian 96.1% | OVCAR-3 ovarian 87.7% | HS 578T breast 88.4% | NCI/ADR-RES ovarian 81.7%

C=C(C)[C@@H]1CC[C@]2(C)[C@H](CC=C3[C@@H]4CC(C)(C)CC[C@]4(C(N)=O)CC[C@]32C)[C@@]1(C)CCC#N
active: RPMI-8226 leukemia 6.44%
inactive: OVCAR-8 ovarian 26.5% | OVCAR-5 ovarian 47% | OVCAR-4 ovarian 20% | SK-OV-3 ovarian 48.1% | IGROV1 ovarian 53.1% | OVCAR-3 ovarian 23.5% | HS 578T breast 51% | NCI/ADR-RES ovarian 35%

O=C(/C=C/c1c(Cl)nc2sccn12)c1nccs1
inactive: RPMI-8226 leukemia 83.7% | OVCAR-8 ovarian 93.9% | OVCAR-5 ovarian 73.2% | OVCAR-4 ovarian 109% | SK-OV-3 ovarian 89.8% | IGROV1 ovarian 101% | OVCAR-3 ovarian 90.9% | HS 578T breast 65.5% | NCI/ADR-RES ovarian 99.3%

COc1ccc(-c2c(N)n[nH]c2-c2ccc(Cl)cc2O)cc1OC
inactive: RPMI-8226 leukemia 74.5% | OVCAR-8 ovarian 87.1% | OVCAR-5 ovarian 72.6% | OVCAR-4 ovarian 94.1% | SK-OV-3 ovarian 102% | IGROV1 ovarian 92.3% | OVCAR-3 ovarian 95.6% | HS 578T breast 89.2% | NCI/ADR-RES ovarian 90.4%

CC(=O)OC1CCC2(C)C(=CC3C4CCC(=O)C4(C)CCC32)C1 (centres undefined)
inactive: RPMI-8226 leukemia 89.3% | OVCAR-8 ovarian 97.3% | OVCAR-5 ovarian 100% | OVCAR-4 ovarian 103% | SK-OV-3 ovarian 105% | IGROV1 ovarian 105% | OVCAR-3 ovarian 109% | HS 578T breast 119% | NCI/ADR-RES ovarian 104%

O=C(Nc1ccc(-n2cc(-c3ccncc3)c(-c3ccc(Cl)c(O)c3)n2)cc1)N1CCOCC1
inactive: RPMI-8226 leukemia 106% | OVCAR-8 ovarian 105% | OVCAR-5 ovarian 101% | OVCAR-4 ovarian 104% | SK-OV-3 ovarian 96.4% | IGROV1 ovarian 97.3% | OVCAR-3 ovarian 109% | HS 578T breast 105% | NCI/ADR-RES ovarian 106%

CC1=C(SCCC(=O)OC(C[Se]C2=C(C)C(=O)c3ccccc3C2=O)C(=O)NCCCCCC(=O)OCc2ccccc2)C(=O)c2ccccc2C1=O (centres undefined)
inactive: RPMI-8226 leukemia 30.2% | OVCAR-8 ovarian 39% | OVCAR-5 ovarian 44.6% | OVCAR-4 ovarian 53.2% | SK-OV-3 ovarian 32.7% | IGROV1 ovarian 25% | OVCAR-3 ovarian 21% | HS 578T breast 34% | NCI/ADR-RES ovarian 21.1%

CCCCCCCCCCCCCCCCCC1=NCCN1CCOC1=C(Cl)C(=O)c2ccccc2C1=O
inactive: RPMI-8226 leukemia 33.1% | OVCAR-8 ovarian 75% | OVCAR-5 ovarian 115% | SK-OV-3 ovarian 99.9% | IGROV1 ovarian 67% | OVCAR-3 ovarian 23.4% | HS 578T breast 90.1% | NCI/ADR-RES ovarian 81.7%
active: OVCAR-4 ovarian -5.67%

COc1ccc(NC(=O)CSc2nnc(-c3cc(-c4ccccc4)nc4ccccc34)n2-c2ccccc2)cc1
inactive: RPMI-8226 leukemia 90.1% | OVCAR-8 ovarian 90.4% | OVCAR-5 ovarian 99.2% | OVCAR-4 ovarian 90.3% | SK-OV-3 ovarian 102% | IGROV1 ovarian 92.5% | OVCAR-3 ovarian 103% | HS 578T breast 94.7% | NCI/ADR-RES ovarian 91.8%
